Reference: the supplement of paper PMC6555819

How the values were obtained:
Test in all cases: PBM binding z-score (relative to random genomic background probes); higher = stronger binding; sequences stand for … in GC…GCGATTGACAGCGTAGAATGAAGG
[1] = system: PPARg:RXRa DBDmut IVT, anti-RXR (DBD mutation: RXRa K156A/R161A, NR concentration 270 nM, RXRa partner concentration 90 nM)
Summary of the method: (§1)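 Custom Agilent 4×180K protein-binding microarrays carried double-stranded probes. Their 34-nt variable regions held direct-repeat seeds, single-nucleotide variants, half-site ablations and random human genomic background sequences. Arrays were incubated 1 h with ligand-free nuclear receptor dimers in PBS pH 7.4, 2% milk, 0.02% Triton X-100, 1 mM DTT, 0.2 mg/mL BSA and 0.4 mg/ml salmon testes DNA. Antibodies against each partner (one per run) detected binding, and scanned fluorescence was regression-normalized. Binding z-scores use random background probes as reference.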

[2] = system: PPARg:RXRa IVT, anti-PPARg (NR concentration 270 nM, RXRa partner concentration 90 nM)
Summary of the method: as §1

[3] = system: PPARg DBDmut:RXRa IVT, anti-PPARg (DBD mutation: PPARg1 K132A/R137A, NR concentration 270 nM, RXRa partner concentration 90 nM)
Summary of the method: as §1

[4] = system: PPARg DBDmut IVT, anti-PPARg (DBD mutation: PPARg1 K132A/R137A, NR concentration 270 nM)
Summary of the method: as §1

[5] = system: PPARg homodimer (NR concentration 180 nM)
Summary of the method: as §1

[6] = system: PXR:RXRa (NR concentration 270 nM, RXRa partner concentration 90 nM)
Summary of the method: as §1

[7] = system: PXR homodimer (NR concentration 270 nM)
Summary of the method: as §1

[8] = system: RARa:RXR (NR concentration 270 nM, RXRa partner concentration 90 nM)
Summary of the method: as §1

[9] = system: RARa homodimer (NR concentration 270 nM)
Summary of the method: as §1

[10] = system: RARb:RXRa (NR concentration 270 nM, RXRa partner concentration 90 nM)
Summary of the method: as §1

[11] = system: RARb homodimer (NR concentration 270 nM)
Summary of the method: as §1

[12] = system: RARg:RXRa (NR concentration 270 nM, RXRa partner concentration 90 nM)
Summary of the method: as §1

[13] = system: RARg homodimer (NR concentration 270 nM)
Summary of the method: as §1

[14] = system: RXRa DBDmut IVT, anti-RXR (DBD mutation: RXRa K156A/R161A, NR concentration 90 nM)
Summary of the method: as §1

[15] = system: RXRa homodimer (NR concentration 180 nM)
Summary of the method: as §1

[16] = system: THRa:RXRa (NR concentration 90 nM, RXRa partner concentration 90 nM)
Summary of the method: as §1

[17] = system: THRa homodimer (NR concentration 90 nM)
Summary of the method: as §1

[18] = system: VDR homodimer (NR concentration 270 nM)
Summary of the method: as §1

Row | Sequence | PBM binding z-score [1] | PBM binding z-score [2] | PBM binding z-score [3] | PBM binding z-score [4] | PBM binding z-score [5] | PBM binding z-score [6] | PBM binding z-score [7] | PBM binding z-score [8] | PBM binding z-score [9] | PBM binding z-score [10] | PBM binding z-score [11] | PBM binding z-score [12] | PBM binding z-score [13] | PBM binding z-score [14] | PBM binding z-score [15] | PBM binding z-score [16] | PBM binding z-score [17] | PBM binding z-score [18]
1 | ATCGAAAGGTCGACGAGGTGAGTATTCACCGTTT | 0.554 | 2.07 | 1.07 | 0.398 | 0.854 | 2.94 | 0.386 | 3.29 | -0.0728 | 3.91 | 3.13 | 4.29 | 4.32 | 1.13 | 4.63 | 3.65 | 0.672 | 0.806
2 | ATCGAAAGGTCGCGGTGAGTATAGAGAAAGGGAA | 0.748 | 2.76 | 0.634 | 0.427 | 1.87 | 3.21 | 0.401 | 3.63 | 0.883 | 4.66 | 3.05 | 5 | 4.48 | 1.33 | 5.39 | 2.84 | 0.211 | 1.06
3 | AGAATGAGGTTACCAAAGATCACGGAAACGCTTG | 3.7 | 3.26 | 1.1 | 0.644 | 0.807 | 2.1 | -0.253 | 2.3 | 0.0214 | 2.15 | 1.02 | 2.24 | 1.89 | 1.17 | 2.95 | 3.03 | 0.696 | 0.151
4 | CAAACTAGGTCAAAGGTCGAAGTCGAGCCAACCA | 8.87 | 9.27 | 5.32 | 3.95 | 3.95 | 5.77 | 0.27 | 8.46 | 0.524 | 4.71 | 3.9 | 7.26 | 5.75 | 2.51 | 8.7 | 4.01 | 0.604 | 1.73
5 | CAAACTACGTCACAGAGGTCAAAGTCCGTGCGTA | 0.625 | 2.48 | 1.33 | 0.372 | 2.66 | 5.74 | 2.1 | 5.74 | 1.25 | 3.98 | 4.71 | 5.46 | 4.64 | 1.87 | 6.27 | 3.7 | 1.47 | 4.03
6 | ATATGTAGGTAAGCTGGGGTCATTCAGACTAGGC | 6.08 | 5.46 | 1.69 | 1.13 | 1.48 | 6.07 | 3.4 | 5.45 | 0.719 | 2.67 | 3.48 | 3.82 | 2.24 | 1.8 | 5.36 | 4.65 | 3.38 | 4.3
7 | CCTATTATTTGACCATAAGGGCAACCGAAGCTCG | 0.801 | 1.15 | 0.688 | 1.57 | 3.21 | 0.9 | 2.77 | 1.05 | 4.4 | 1.64 | 2.16 | 1.05 | 1.21 | 1.06 | 0.762 | 1.83 | 2.31 | 2.19
8 | ACTAGCTGGCCAAGGGTCACTCAAGATTAGTCCG | -0.256 | 1.86 | -0.605 | -0.878 | 1.67 | 2.92 | -0.559 | 3.54 | -0.213 | 3.34 | 3.54 | 3.78 | 3.54 | 0.138 | 3.9 | 2.48 | 0.0817 | 0.917
9 | AGAATGAGGTTATGCGTAGATCAGGGAAGAAAGT | 2.31 | 2.01 | 0.845 | 0.71 | 0.621 | 0.966 | 0.308 | 1.32 | 0.403 | 1.57 | 0.687 | 1.51 | 1.09 | 1.23 | 1.99 | 2.24 | 0.599 | 0.644
10 | ACTAGCAGGCCAAGTTTGGGCCACTCAAACAAAG | 0.654 | 0.241 | -1.11 | -0.696 | -1.66 | -0.855 | -0.899 | -0.593 | -1.32 | 0.466 | 0.113 | 0.0368 | 0.111 | -0.286 | -0.539 | 0.356 | -0.681 | -0.556
11 | AGTCAAAGCTCAGGACGAGGTAACGTAAAGCACG | -0.71 | -0.0403 | -0.126 | -0.455 | 0.053 | -0.435 | -0.405 | 0.159 | -0.547 | -0.0865 | -0.228 | 0.0301 | 0.2 | -0.664 | -0.013 | 1.86 | 1.21 | -0.138
12 | CGTCCATGGTCATAGGAGGTCAGTGAAGACAGAT | 0.484 | 2.01 | -0.127 | -0.368 | 2.09 | 3.77 | 0.616 | 2.79 | 0.333 | 2.91 | 3.47 | 2.87 | 2.8 | 0.0145 | 2.18 | 3.83 | 0.621 | 1.16
13 | CGCCCAAGGTCAATGCTAGGTCAGTGAAAGCATT | 2.79 | 3.47 | -0.141 | -0.36 | 5.9 | 4.68 | 1.04 | 6.04 | 0.81 | 5.09 | 5.07 | 7.39 | 6.43 | 2.91 | 5.06 | 4.28 | 2.72 | 2.51
14 | TTACCAAGGTGGAGGTCGTTGATCCCTCTGTAGA | -0.0945 | 0.927 | -0.0829 | 0.467 | 0.494 | 1.37 | -0.028 | 1.58 | -0.0306 | 0.92 | 1.15 | 0.155 | -0.0331 | 0.0989 | 1.41 | 1.4 | 0.145 | 1.32
15 | CCTAGCAGGCCAATCTGGGTCACTCAAGGCTTGA | 4.72 | 5.12 | -1.06 | -0.836 | 0.786 | 0.995 | -0.679 | 1.17 | -0.672 | 1.58 | 2.33 | 1.22 | 1.57 | 0.0731 | 0.984 | 3.9 | 0.369 | 0.000728
